The values below come from PubChem BioAssay (NCI).

Some test systems named below: RPMI-8226 leukemia; OVCAR-8 ovarian; OVCAR-5 ovarian; OVCAR-4 ovarian; SK-OV-3 ovarian; IGROV1 ovarian; OVCAR-3 ovarian; HS 578T breast; NCI/ADR-RES ovarian; T-47D breast; BT-549 breast; MDA-MB-435 melanoma; SW-620 colon; MCF7 breast; HCT-116 colon; HCC-2998 colon; KM12 colon.
Common to all, as to test: NCI-60 one-dose screen, 48 h (100 = growth as untreated, 0 = no growth, -100 = all killed)
Details in all cases: 10 µM unless noted

About 83,000 compounds went through this panel and 20% of them were active in at least one assay; those are over-represented in the sample as a whole.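 Growth was measured after 48 h exposure to one concentration of compound in 96-well plates. Values under 10 count as active.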 Unmarked numbers belong to inactive results. The source made the active and inactive calls.

Take `O=C1CC(=O)N(c2ccccc2)O1`: the growth in the assay with RPMI-8226 leukemia was 105%; in the assay on OVCAR-8 ovarian it was 103%; with OVCAR-5 ovarian it was 92.9%; with OVCAR-4 ovarian, 110%; in the assay on SK-OV-3 ovarian, 98.4%; in the assay with IGROV1 ovarian, 99%. The growth is 118% with OVCAR-3 ovarian; 110% with HS 578T breast; 101% in the assay on NCI/ADR-RES ovarian; 97.5% in the assay on T-47D breast; 101% in the assay on BT-549 breast; 104% with MDA-MB-435 melanoma. Besides, the growth in the assay on SW-620 colon was 101%; with MCF7 breast, 115%; with HCT-116 colon, 101%; with HCC-2998 colon, 105%; with KM12 colon, 109%.
On to `O=C(Nc1ccncc1)C(=O)c1cn(S(=O)(=O)c2cccc(F)c2)c2ccccc12`, for which the growth in the assay with RPMI-8226 leukemia is 30.1%; in the assay on OVCAR-8 ovarian, 45%; in the assay with OVCAR-5 ovarian, 73.9%; with OVCAR-4 ovarian, 67.2%; in the assay with SK-OV-3 ovarian, 93.8%; in the assay on IGROV1 ovarian, 40.6%. The growth was 23.5% in the assay with OVCAR-3 ovarian; 55.8% in the assay with HS 578T breast; -11.2% (active) in the assay on NCI/ADR-RES ovarian; 31.6% with T-47D breast; 27.8% in the assay with BT-549 breast; -1.83% (active) in the assay on MDA-MB-435 melanoma. Also, the growth is 21.7% in the assay on SW-620 colon; 5.06% (active) with MCF7 breast; 19.5% in the assay with HCT-116 colon; 66.2% in the assay on HCC-2998 colon; 27.6% with KM12 colon.
In the case of `Cc1ccc2c(c1)O/C(=C\c1ccc([N+](=O)[O-])o1)C2=O`, the growth in the assay with RPMI-8226 leukemia was -34.4% (active); in the assay with OVCAR-8 ovarian, -4.7% (active); with OVCAR-5 ovarian, 71.6%; in the assay on OVCAR-4 ovarian it was 5.62% (active); in the assay on SK-OV-3 ovarian, 91.1%; in the assay with IGROV1 ovarian, -17.3% (active). For the same compound, the growth in the assay with OVCAR-3 ovarian was -15% (active); with HS 578T breast it was 106%; with NCI/ADR-RES ovarian, 78.5%; in the assay with T-47D breast, 41.4%; in the assay on BT-549 breast, 25.9%; in the assay on MDA-MB-435 melanoma, -8.75% (active). Moreover, the growth in the assay on SW-620 colon is -56.5% (active); in the assay with MCF7 breast it was 9.48% (active); in the assay on HCT-116 colon it was -47.7% (active); in the assay on HCC-2998 colon, 64.3%; in the assay on KM12 colon it was 86%.
For `CN(CC(=O)N(Cc1ccc(C2CCCCC2)cc1)c1ccc(C(=O)O)cc1)S(=O)(=O)c1c(F)c(F)c(F)c(F)c1F`, the growth in the assay on RPMI-8226 leukemia is 11.3%; in the assay on OVCAR-8 ovarian, 6.02% (active); in the assay on OVCAR-5 ovarian, 116%; in the assay on OVCAR-4 ovarian, 83.8%; in the assay with SK-OV-3 ovarian, 106%; in the assay with IGROV1 ovarian, -24.8% (active). In addition, the growth was -83.1% (active) in the assay on OVCAR-3 ovarian; 18.5% with HS 578T breast; 87.7% in the assay with NCI/ADR-RES ovarian; -6.87% (active) in the assay with T-47D breast; 75.4% in the assay on BT-549 breast; 68.3% in the assay on MDA-MB-435 melanoma. In addition, the growth with SW-620 colon was -67% (active); with MCF7 breast, 10.6%; in the assay on HCT-116 colon, 5.63% (active); in the assay on HCC-2998 colon, -62.9% (active); in the assay with KM12 colon it was 90%.
For the compound `O=C(Nc1ccc(Cl)cc1)Nc1ccc(Oc2nncc3ccccc23)cc1`, the growth is -0.0795% (active) in the assay with RPMI-8226 leukemia; 19.4% in the assay on OVCAR-8 ovarian; -16% (active) with OVCAR-5 ovarian; -20.8% (active) with OVCAR-4 ovarian; 56.7% in the assay with SK-OV-3 ovarian; 8.16% (active) in the assay on IGROV1 ovarian. Besides, the growth in the assay on OVCAR-3 ovarian was -62.8% (active); in the assay with HS 578T breast, 37.5%; in the assay on NCI/ADR-RES ovarian it was 37.6%; in the assay with T-47D breast it was 10.2%; in the assay with BT-549 breast, -10.3% (active); with MDA-MB-435 melanoma, -33.3% (active). In addition, the growth was -30.1% (active) in the assay on SW-620 colon; 14.3% in the assay on MCF7 breast; -56.9% (active) with HCT-116 colon; -42.2% (active) in the assay with HCC-2998 colon; -32.3% (active) with KM12 colon.
As for `COc1ccc(-n2nnc(C(=O)O)c2-c2cc(OC)c(OC)c(OC)c2)cc1`, the growth with RPMI-8226 leukemia is 99.5%; with OVCAR-8 ovarian, 100%; in the assay on OVCAR-5 ovarian, 103%; in the assay with OVCAR-4 ovarian it was 109%; in the assay on SK-OV-3 ovarian, 99.1%; with IGROV1 ovarian, 116%. Also, the growth in the assay on OVCAR-3 ovarian is 119%; with HS 578T breast, 102%; in the assay on NCI/ADR-RES ovarian it was 109%; with T-47D breast it was 104%; in the assay with BT-549 breast it was 101%; in the assay with MDA-MB-435 melanoma it was 121%. The growth in the assay with SW-620 colon is 104%; in the assay with MCF7 breast it was 102%; in the assay with HCT-116 colon it was 100%; in the assay on HCC-2998 colon it was 99.1%; in the assay on KM12 colon it was 105%.
`Cc1cc([N+](=O)[O-])c(C)cc1C(=O)O`: the growth with RPMI-8226 leukemia is 115%; with OVCAR-8 ovarian, 103%; in the assay on OVCAR-5 ovarian, 93.7%; with OVCAR-4 ovarian it was 111%; in the assay with SK-OV-3 ovarian it was 99.2%; with IGROV1 ovarian, 110%. Further, the growth with OVCAR-3 ovarian was 106%; with HS 578T breast it was 107%; in the assay with NCI/ADR-RES ovarian it was 103%; with T-47D breast, 83.5%; with BT-549 breast it was 92.5%; with MDA-MB-435 melanoma, 102%. Further, the growth is 108% in the assay on SW-620 colon; 97.6% with MCF7 breast; 102% with HCT-116 colon; 109% in the assay with HCC-2998 colon; 102% with KM12 colon.
For the compound `Cc1cc(O)c2c(c1)C[C@H]1[C@@H]3CC[C@H]4CC(=O)CC[C@]4(C)[C@H]3CC(=O)[C@]21C`, the growth in the assay with RPMI-8226 leukemia is 56.6%; with OVCAR-8 ovarian, 97.4%; with OVCAR-5 ovarian it was 79.7%; in the assay on OVCAR-4 ovarian, 109%; with SK-OV-3 ovarian it was 114%; in the assay with IGROV1 ovarian it was 126%. Also, the growth was 98% in the assay with OVCAR-3 ovarian; 33% with HS 578T breast; 83.8% with NCI/ADR-RES ovarian; 67.9% in the assay with T-47D breast; 91.4% in the assay with BT-549 breast; 91.1% in the assay on MDA-MB-435 melanoma. The growth is 103% in the assay with SW-620 colon; 95.6% in the assay with MCF7 breast; 77.1% in the assay on HCT-116 colon; 87.9% in the assay with HCC-2998 colon; 81.2% in the assay on KM12 colon.
On to `COc1ccccc1[C@H]1c2[nH]c3ccccc3c2C[C@H]2C(=O)N(CCCCCCC(=O)NO)CC(=O)N12`, for which the growth in the assay on RPMI-8226 leukemia is -1.71% (active); in the assay with OVCAR-8 ovarian, 36.9%; with OVCAR-5 ovarian, 26.4%; with OVCAR-4 ovarian, 58.1%; in the assay on SK-OV-3 ovarian it was 61.7%; in the assay with IGROV1 ovarian, 41.1%. The growth in the assay on OVCAR-3 ovarian is 48.2%; with HS 578T breast it was 53.6%; in the assay with NCI/ADR-RES ovarian it was 72.4%; in the assay on T-47D breast it was 18.2%; in the assay on BT-549 breast it was 67.8%; in the assay with MDA-MB-435 melanoma it was 45.4%. The growth with SW-620 colon was 15.6%; in the assay on MCF7 breast it was 37.7%; with HCT-116 colon, 18.3%; with HCC-2998 colon, 38.9%; in the assay with KM12 colon, 77.8%.
